About 83,000 compounds went through this panel and 20% of them were active in at least one assay; those are over-represented in the sample as a whole.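 Single-dose data. Exposure time 48 hours. Values below 10 considered active.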 Calls of active or inactive are those of the source.
Experiments:
Experiment in all cases: NCI-60 one-dose screen, 48 h (100 = growth as untreated, 0 = no growth, -100 = all killed)
Details in all cases: 10 µM unless noted
RPMI-8226 leukemia = tested on: RPMI-8226 leukemia
OVCAR-8 ovarian = tested on: OVCAR-8 ovarian
OVCAR-5 ovarian = tested on: OVCAR-5 ovarian
OVCAR-4 ovarian = tested on: OVCAR-4 ovarian
SK-OV-3 ovarian = tested on: SK-OV-3 ovarian
IGROV1 ovarian = tested on: IGROV1 ovarian
OVCAR-3 ovarian = tested on: OVCAR-3 ovarian
HS 578T breast = tested on: HS 578T breast
NCI/ADR-RES ovarian = tested on: NCI/ADR-RES ovarian
T-47D breast = tested on: T-47D breast
MDA-MB-435 melanoma = tested on: MDA-MB-435 melanoma
SW-620 colon = tested on: SW-620 colon
MCF7 breast = tested on: MCF7 breast
HCC-2998 colon = tested on: HCC-2998 colon
KM12 colon = tested on: KM12 colon
BT-549 breast = tested on: BT-549 breast
HCT-116 colon = tested on: HCT-116 colon

Measured: growth

O=c1oc2ccccc2c(Cl)c1Cl
inactive: RPMI-8226 leukemia 40.6% | OVCAR-8 ovarian 61% | OVCAR-5 ovarian 88.1% | OVCAR-4 ovarian 91.7% | SK-OV-3 ovarian 94.7% | IGROV1 ovarian 47.5% | OVCAR-3 ovarian 103% | HS 578T breast 85% | NCI/ADR-RES ovarian 86.4% | T-47D breast 43.1% | MDA-MB-435 melanoma 52% | SW-620 colon 48.9% | MCF7 breast 34% | HCC-2998 colon 93.1% | KM12 colon 83.6%

COc1ccc(/C=N/C2=C(C#N)C(c3ccc(OC)cc3)c3ccc4ccccc4c3O2)cc1 (stereo unspecified)
inactive: RPMI-8226 leukemia 81.7% | OVCAR-8 ovarian 84.7% | OVCAR-5 ovarian 104% | OVCAR-4 ovarian 85.4% | SK-OV-3 ovarian 77.6% | IGROV1 ovarian 56.2% | OVCAR-3 ovarian 78.9% | NCI/ADR-RES ovarian 45% | T-47D breast 73.6% | BT-549 breast 84% | SW-620 colon 43.3% | MCF7 breast 34.4% | HCT-116 colon 71.7% | HCC-2998 colon 97.4% | KM12 colon 59.4%
active: MDA-MB-435 melanoma -10.9%

N/C(=N\c1nc2ccccc2s1)NC(=O)Nc1cccc(Cl)c1
inactive: RPMI-8226 leukemia 41.6% | OVCAR-8 ovarian 47.7% | OVCAR-5 ovarian 67.5% | OVCAR-4 ovarian 62.3% | SK-OV-3 ovarian 41.9% | IGROV1 ovarian 35.5% | OVCAR-3 ovarian 15.8% | HS 578T breast 17.5% | NCI/ADR-RES ovarian 11.8% | T-47D breast 42.6% | SW-620 colon 31.9% | MCF7 breast 21.2% | HCC-2998 colon 73% | KM12 colon 22.9%
active: MDA-MB-435 melanoma 1.08%

CCN(CC)CCCC(C)Nc1c2ccc(Cl)cc2nc2ccc(O)cc12 (stereo unspecified)
active: MCF7 breast 6.22%
inactive: RPMI-8226 leukemia 21.8% | OVCAR-8 ovarian 30.1% | OVCAR-5 ovarian 74.3% | OVCAR-4 ovarian 24.6% | SK-OV-3 ovarian 58.1% | IGROV1 ovarian 53.8% | OVCAR-3 ovarian 54.8% | HS 578T breast 58% | NCI/ADR-RES ovarian 77.3% | T-47D breast 49.7% | MDA-MB-435 melanoma 27% | SW-620 colon 24.5% | HCT-116 colon 14.8% | HCC-2998 colon 25.4% | KM12 colon 30.4%

N#C/C(=C\c1ccc(-c2ccccc2F)o1)c1nc(-c2ccco2)cs1
inactive: RPMI-8226 leukemia 80.3% | OVCAR-8 ovarian 94.2% | OVCAR-5 ovarian 78.2% | OVCAR-4 ovarian 19.6% | SK-OV-3 ovarian 92.6% | IGROV1 ovarian 59.9% | OVCAR-3 ovarian 89.6% | HS 578T breast 98.5% | NCI/ADR-RES ovarian 106% | T-47D breast 14.5% | MDA-MB-435 melanoma 101% | SW-620 colon 96.1% | MCF7 breast 37.7% | HCT-116 colon 93% | HCC-2998 colon 67.8% | KM12 colon 63.9%

COc1ccc2nc(NNC(=O)c3cnccn3)c3cccn3c2c1
inactive: HS 578T breast 43.8% | MDA-MB-435 melanoma 13.5% | HCC-2998 colon 37.4%
active: RPMI-8226 leukemia 0.953% | OVCAR-8 ovarian 5.98% | OVCAR-5 ovarian 4.68% | OVCAR-4 ovarian -7.44% | SK-OV-3 ovarian -1.5% | IGROV1 ovarian -35% | OVCAR-3 ovarian 1.47% | NCI/ADR-RES ovarian -13.4% | T-47D breast 0.223% | SW-620 colon 0.919% | MCF7 breast -31.6% | HCT-116 colon -26.5% | KM12 colon 4.7%

Cc1cc(O)c(C2=NN(c3ccc(S(N)(=O)=O)cc3)C(c3ccccc3Cl)C2)cc1Cl (stereo unspecified)
active: OVCAR-8 ovarian -14.5% | OVCAR-3 ovarian -13.1% | HS 578T breast -4.47% | NCI/ADR-RES ovarian -11% | SW-620 colon -27.4% | MCF7 breast 0.899% | HCT-116 colon -90.4% | HCC-2998 colon -39.4% | KM12 colon -37%
inactive: RPMI-8226 leukemia 11% | OVCAR-5 ovarian 18.1% | OVCAR-4 ovarian 34.3% | SK-OV-3 ovarian 44.5% | IGROV1 ovarian 12.2% | T-47D breast 18.3%

COc1ccc(Cl)cc1NC(=O)C(Br)C(Br)C(=O)O (stereo unspecified)
inactive: RPMI-8226 leukemia 11.7% | OVCAR-8 ovarian 45.3% | OVCAR-5 ovarian 122% | OVCAR-4 ovarian 30.5% | SK-OV-3 ovarian 101% | HS 578T breast 86.3% | T-47D breast 19.9% | MDA-MB-435 melanoma 34.2% | MCF7 breast 23.8% | HCC-2998 colon 38.6% | KM12 colon 83.2%
active: IGROV1 ovarian -14.4% | OVCAR-3 ovarian 9.69% | NCI/ADR-RES ovarian -13.8% | SW-620 colon 8.71% | HCT-116 colon 8.19%

CCCCCCN(CCCCCC)c1ccc(/C=C2/SC(=O)N(c3nc(N4CCCC4)nc(N4CCCC4)n3)C2=O)c(C)c1
inactive: RPMI-8226 leukemia 42% | OVCAR-8 ovarian 66.1% | OVCAR-5 ovarian 104% | OVCAR-4 ovarian 51.9% | SK-OV-3 ovarian 91.3% | IGROV1 ovarian 77.3% | OVCAR-3 ovarian 63.2% | HS 578T breast 78.4% | NCI/ADR-RES ovarian 71.3% | T-47D breast 63.6% | MDA-MB-435 melanoma 75.5% | SW-620 colon 73.2% | MCF7 breast 54.8% | HCT-116 colon 45.5% | HCC-2998 colon 41.7% | KM12 colon 52.9%

COc1cc(C2CC(=O)Nc3c2c(C)nn3-c2nc3ccccc3[nH]2)c(OC)c2c1OCO2 (stereo unspecified)
active: MDA-MB-435 melanoma -20.2%
inactive: RPMI-8226 leukemia 60.1% | OVCAR-8 ovarian 67.9% | OVCAR-5 ovarian 105% | OVCAR-4 ovarian 76% | SK-OV-3 ovarian 81.7% | IGROV1 ovarian 63.1% | OVCAR-3 ovarian 68.8% | HS 578T breast 53.1% | NCI/ADR-RES ovarian 63.2% | T-47D breast 67.2% | SW-620 colon 47.1% | MCF7 breast 45.3% | HCT-116 colon 61.6% | HCC-2998 colon 97.5% | KM12 colon 52.1%

C[C@@]1(CCC#N)[C@H]2CC[C@@H]3[C@H]4[C@H](C(=O)/C=C/c5cccnc5)CC[C@]4(C#N)CC[C@@]3(C)[C@]2(C)CC[C@H]1C(=O)/C=C/c1cccnc1
active: RPMI-8226 leukemia -2.94%
inactive: OVCAR-8 ovarian 34.7% | OVCAR-5 ovarian 136% | OVCAR-4 ovarian 69.1% | SK-OV-3 ovarian 89.7% | IGROV1 ovarian 45.7% | OVCAR-3 ovarian 39.9% | NCI/ADR-RES ovarian 65.1% | T-47D breast 65.2% | BT-549 breast 80.7% | MDA-MB-435 melanoma 34% | SW-620 colon 37.2% | MCF7 breast 39.4% | HCT-116 colon 20% | HCC-2998 colon 105% | KM12 colon 36%

COc1cccc(-c2nc3sccn3c2-c2ccnc(NCCNS(=O)(=O)c3ccc(C(F)(F)F)cc3)c2)c1
inactive: OVCAR-8 ovarian 27.1% | OVCAR-5 ovarian 88% | OVCAR-4 ovarian 16.3% | SK-OV-3 ovarian 40.5% | IGROV1 ovarian 45.2% | OVCAR-3 ovarian 40.7% | HS 578T breast 30.5% | NCI/ADR-RES ovarian 19.9% | MDA-MB-435 melanoma 33.6% | SW-620 colon 64.9% | HCT-116 colon 27.9% | HCC-2998 colon 70% | KM12 colon 26.4%
active: RPMI-8226 leukemia 3.52% | T-47D breast 5.15%

CCC1(C2CCCC2)NC(=O)NC1=O (stereo unspecified)
inactive: RPMI-8226 leukemia 91.3% | OVCAR-8 ovarian 109% | OVCAR-5 ovarian 80.5% | OVCAR-4 ovarian 113% | SK-OV-3 ovarian 112% | IGROV1 ovarian 97.5% | OVCAR-3 ovarian 111% | HS 578T breast 98.9% | NCI/ADR-RES ovarian 109% | T-47D breast 93.4% | BT-549 breast 95.3% | SW-620 colon 104% | MCF7 breast 83.9% | KM12 colon 116%

O=C1Nc2ccccc2/C1=C/c1cn(C(=O)c2c(Cl)cccc2Cl)c2ccccc12
inactive: RPMI-8226 leukemia 51.8% | OVCAR-8 ovarian 52.3% | OVCAR-5 ovarian 85% | OVCAR-4 ovarian 50.4% | SK-OV-3 ovarian 71.8% | IGROV1 ovarian 25.8% | OVCAR-3 ovarian 43% | HS 578T breast 64.7% | NCI/ADR-RES ovarian 57.7% | T-47D breast 47.7% | BT-549 breast 51.7% | SW-620 colon 45.5% | MCF7 breast 22.9% | HCT-116 colon 26.1% | KM12 colon 54.8%

N/C(=N/N=C/c1ccccc1)N/N=C\c1ccccc1
inactive: RPMI-8226 leukemia 55.3% | OVCAR-8 ovarian 65.2% | OVCAR-5 ovarian 83.4% | OVCAR-4 ovarian 87.2% | SK-OV-3 ovarian 72.4% | IGROV1 ovarian 73% | OVCAR-3 ovarian 12.6% | HS 578T breast 67.7% | NCI/ADR-RES ovarian 10.7% | T-47D breast 37.6% | SW-620 colon 33.5% | MCF7 breast 31.6% | HCT-116 colon 35.9% | KM12 colon 35%
active: MDA-MB-435 melanoma -3.26%

NC(=O)c1ccc[n+]([C@@H]2O[C@H](COP(=O)([O-])OP(=O)(O)OC[C@H]3O[C@@H](n4cnc5c(N)ncnc54)[C@H](O)[C@@H]3O)[C@@H](O)[C@H]2O)c1
inactive: RPMI-8226 leukemia 97.6% | OVCAR-8 ovarian 96.8% | OVCAR-5 ovarian 107% | OVCAR-4 ovarian 106% | SK-OV-3 ovarian 113% | IGROV1 ovarian 109% | OVCAR-3 ovarian 107% | NCI/ADR-RES ovarian 99.2% | T-47D breast 114% | BT-549 breast 95.9% | MDA-MB-435 melanoma 104% | SW-620 colon 107% | MCF7 breast 102% | HCT-116 colon 94.7% | HCC-2998 colon 100% | KM12 colon 101%

O=C(CSc1nccc(Nc2ccc(S(=O)(=O)Nc3nccs3)cc2)n1)c1ccc(F)cc1
inactive: RPMI-8226 leukemia 108% | OVCAR-8 ovarian 98.1% | OVCAR-5 ovarian 106% | OVCAR-4 ovarian 99.2% | SK-OV-3 ovarian 97.6% | IGROV1 ovarian 106% | OVCAR-3 ovarian 111% | HS 578T breast 97.9% | NCI/ADR-RES ovarian 101% | T-47D breast 84% | MDA-MB-435 melanoma 104% | SW-620 colon 99.6% | MCF7 breast 96.9% | HCT-116 colon 95.9% | HCC-2998 colon 107% | KM12 colon 106%

O=C(/C=C/c1c(Cl)nc2sccn12)c1ccc(F)c(F)c1
inactive: RPMI-8226 leukemia 55.6% | OVCAR-8 ovarian 92.7% | OVCAR-5 ovarian 76.2% | OVCAR-4 ovarian 79.4% | SK-OV-3 ovarian 71.3% | IGROV1 ovarian 87.5% | OVCAR-3 ovarian 81.7% | HS 578T breast 73.3% | NCI/ADR-RES ovarian 85.6% | T-47D breast 50.3% | MDA-MB-435 melanoma 82.6% | SW-620 colon 77.3% | MCF7 breast 45.2% | HCT-116 colon 69.5% | HCC-2998 colon 85.6% | KM12 colon 83%

COc1ccc(NC(=O)CSc2nnc(-c3cc(-c4ccccc4)nc4ccccc34)n2-c2ccccc2)cc1
inactive: RPMI-8226 leukemia 90.1% | OVCAR-8 ovarian 90.4% | OVCAR-5 ovarian 99.2% | OVCAR-4 ovarian 90.3% | SK-OV-3 ovarian 102% | IGROV1 ovarian 92.5% | OVCAR-3 ovarian 103% | HS 578T breast 94.7% | NCI/ADR-RES ovarian 91.8% | T-47D breast 78.4% | MDA-MB-435 melanoma 99.2% | SW-620 colon 101% | MCF7 breast 89.1% | HCT-116 colon 92.6% | HCC-2998 colon 107% | KM12 colon 98.1%
